Test results as given in PubChem BioAssay (NCATS).
“And” between values parts separate entries of the source, which are not always exact repeats. Equal entries are not always repeated. Inconclusive results are not listed. The source made the active and inactive calls. Unless noted, the call rests on the fitted dose curve.

Legend:
[1] = target: Voltage-gated inwardly rectifying potassium channel KCNH2 (Homo sapiens) (UniProt Q12809); assay: qHTS Assay for Small Molecule Inhibitors of the Human hERG Channel Activity (AID 588834; active means well fitted curve in the direction sought with a large enough effect; an effect the other way counts as inactive or inconclusive;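 further: lower thallium flux fluorescence means stronger hERG block; nearly all actives have a fitted effect of over 50% in size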; further: potency means the concentration at half of the fitted maximal effect)
Procedure, shortened: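 In hERG-transduced U2OS cells, dye-loaded for 1 hr at room temperature in dark, test compounds incubated 10 min at 37 °C before thallium stimulation. AC50 values derived by Hill modelling of concentration-response.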

[2] = target: Glucocorticoid receptor (Homo sapiens) (UniProt P04150); assay: qHTS assay for small molecule agonists of glucocorticoid receptor signaling (AID 588532; active means well fitted curve in the direction sought with a large enough effect in the signal ratio, with a control signal flat; the % refers to the signal ratio;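 further: 100% = dexamethasone at 0.1 µM and 0% = DMSO only wells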); conditions: HeLa MMTV-bla, beta-lactamase ratio, agonist, 18 h; stronger effect = higher value; percent of dexamethasone control, DMSO zero
Procedure, shortened: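 MMTV-bla HeLa, beta-lactamase reporter; medium with 1% charcoal/dextran-stripped FBS; cpds up to 92 uM, 18 h, 37 C; CCF4 readout 460/530 nm; Hill fit → EC50, efficacy vs 0.1 uM dexamethasone = 100%.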

[3] = target: Glucocorticoid receptor (Homo sapiens) (UniProt P04150); assay: qHTS assay for small molecule antagonists of glucocorticoid receptor signaling (AID 588533; active means well fitted inhibition curve with a large enough effect in the signal ratio, with a control signal flat, not every such curve was filed as active; the % refers to the signal ratio;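 further: cells stimulated with 2 nM dexamethasone as agonist; on the % scale 0 is the no-effect control and ±100 the full control effect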)
Procedure, shortened: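 Antagonist-mode qHTS: compound titrations added to GRE-bla HeLa cells, then dexamethasone 2 nM final; 18 h, 37 C. CCF4 FRET fluorescence normalized to dexamethasone and DMSO; IC50 from Hill fit.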

[4] = target: Peroxisome proliferator-activated receptor gamma (Homo sapiens) (UniProt P37231); assay: qHTS assay for small molecule antagonists of peroxisome proliferator-activated receptor gamma signaling (AID 588537; active means well fitted inhibition curve with a large enough effect in the signal ratio, with a control signal flat, not every such curve was filed as active; the % refers to the signal ratio;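 further: reporter cells co-stimulated with 50 nM rosiglitazone agonist during compound treatment; % of control where 0% means no effect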)
Procedure, shortened: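 HEK293 cells, PPAR-gamma-UAS-bla, 3000/well. Pre-incubation 6-6.5 h, 37 C. Compound titration with rosiglitazone 50 nM final, 16 h. CCF4 dye, 2 h RT, dual-emission fluorescence.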

[5] = target: Luciferin 4-monooxygenase (Photinus pyralis) (UniProt P08659); assay: Biochemical firefly luciferase enzyme assay for NPC (AID 624030; active means well fitted curve in the direction sought with a large enough effect; an effect the other way counts as inactive or inconclusive; further: nearly all actives have a fitted effect of over 70% in size; further: potency means the concentration at half of the fitted maximal effect)
Procedure, shortened: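 Counter-screen for direct inhibition of the luciferase enzyme by approved-drug library compounds, run at 10 nM enzyme in 50 mM Tris acetate (final). Luminescence was read within 5 min of enzyme-buffer addition and normalized to PTC124 versus DMSO (0%).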

[6] = target: Bile acid receptor (Homo sapiens) (UniProt Q96RI1); assay: qHTS assay for small molecule antagonists of farnesoid X receptor signaling (AID 588526); further: on the % scale 0 is the no-effect control and ±100 the full control effect
Procedure, shortened: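 Concentration-response titrations were fitted to the Hill equation for half-maximal inhibition and maximal response, with data normalised to 50 uM chenodeoxycholic acid and DMSO control wells. Cells: FXR-UAS-bla HEK293T, dialyzed FBS.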

[7] = qHTS assay for small molecule antagonists of peroxisome proliferator-activated receptor delta signaling (AID 588535; active means well fitted inhibition curve with a large enough effect in the signal ratio, with a control signal flat, not every such curve was filed as active; the % refers to the signal ratio;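 on max response: cells co-treated with a PPAR-delta agonist as stimulator during compound exposure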); conditions: HEK293T PPARd-UAS-bla, beta-lactamase FRET ratio, 18 h; 460 nm channel
Procedure, shortened: (§1)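 Compounds tested in titration on PPAR-delta-UAS-bla HEK293T cells grown in charcoal/dextran-stripped serum (2%); beta-lactamase activity read via CCF4 emission at 460 and 530 nm.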

[8] = target: Peroxisome proliferator-activated receptor delta (Homo sapiens) (UniProt Q03181); assay: as above
Procedure, shortened: as §1

[9] = target: Peroxisome proliferator-activated receptor gamma (Homo sapiens) (UniProt P37231); assay: qHTS assay for small molecule agonists of peroxisome proliferator-activated receptor gamma signaling (AID 588536; active means well fitted curve in the direction sought with a large enough effect in the signal ratio, with a control signal flat, not every such curve was filed as active; the % refers to the signal ratio;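 further: 0% = DMSO basal wells and 100% = rosiglitazone at 2 µM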)
Procedure, shortened: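 Compound treatment: 16 h, 37 C, HEK293 GeneBLAzer cells. Detection: CCF4, 2 h RT. Values: Hill-fit EC50, efficacy as % of 2 uM rosiglitazone.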

[10] = target: Vitamin D3 receptor (Homo sapiens) (UniProt P11473); assay: qHTS assay for small molecule antagonists of vitamin D receptor signaling (AID 588541);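 further: receptor activated by calcitriol during compound treatment; series mostly up to about 77 µM; on the % scale 0 is the no-effect control and ±100 the full control effect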
Procedure, shortened: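 VDR-UAS-bla HEK293T cells (2000/well, 2% charcoal-stripped FBS) were treated with titrated compounds plus 1-alpha,25-dihydroxyvitamin D3 (50 nM or 3 nM final) for 16 h at 37 C. CCF4 beta-lactamase fluorescence was read; Hill fits gave IC50.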

[11] = qHTS assay for small molecule agonists of retinoid X receptor alpha signaling (AID 588544); conditions: HEK293T RXRa-UAS-bla, beta-lactamase reporter, 18 h; 530 nm emission
[12] = target: Thyroid hormone receptor beta (Homo sapiens) (UniProt P10828); assay: qHTS assay for small molecule agonists of thyroid hormone receptor beta signaling (AID 588545);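 further: 0% = DMSO only and 100% = 10 nM T3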
Procedure, shortened: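 Beta-lactamase reporter activity under TR response element control is measured in HEK 293 cells after 18 hrs compound exposure. Signal is ratiometric CCF4 fluorescence, 460/530 nm.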

[13] = qHTS assay for small molecule antagonists of retinoid X receptor alpha signaling (AID 588546; active means well fitted inhibition curve with a large enough effect in the signal ratio, with a control signal flat, not every such curve was filed as active; the % refers to the signal ratio;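 further: cells stimulated with 9-cis-retinoic acid as agonist; on the % scale 0 is the no-effect control and ±100 the full control effect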); conditions: HEK293T RXRa-UAS-bla, beta-lactamase ratio, antagonist mode; measured here: W530 green channel, cytotoxicity proxy
Procedure, shortened: (§2)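 Beta-lactamase reporter inhibition, read as CCF4 fluorescence ratio (ex 405, em 460/530 nm) after 2 h at RT. HEK293T UAS-bla cells, 2500/well, were stimulated with 9-cis-RA at 500 or 100 nM final alongside test compound for 18 h at 37 C.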

[14] = target: Retinoic acid receptor RXR-alpha (Homo sapiens) (UniProt P19793); assay: as above; conditions: HEK293T RXRa-UAS-bla, beta-lactamase ratio, antagonist mode
Procedure, shortened: as §2

[15] = target: Thyroid hormone receptor beta (Homo sapiens) (UniProt P10828); assay: qHTS assay for small molecule antagonists of thyroid hormone receptor beta signaling (AID 588547; active means well fitted inhibition curve with a large enough effect in the signal ratio, with a control signal flat, not every such curve was filed as active; the % refers to the signal ratio); conditions: TR-UAS-bla HEK293, beta-lactamase ratio, antagonist mode, 18 h
Procedure, shortened: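 TR-UAS-bla GripTite HEK293 cells in 2% charcoal/dextran FBS medium were preincubated 4 h at 37 C, given compound (0.59 nM to 92 uM) plus 0.4 nM T3 (final) for 18 h, then CCF4 for 2 h at RT; Hill fit gave IC50.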

[16] = target: Vitamin D3 receptor (Homo sapiens) (UniProt P11473); assay: qHTS assay for small molecule agonists of vitamin D receptor signaling (AID 588543);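 further: 0% = DMSO basal and 100% = reference agonist control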
Procedure, shortened: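 GeneBLAzer VDR-UAS-bla HEK293T cells in 2% charcoal-stripped FBS medium were dosed with compound titrations for 16 h at 37 °C; CCF4 β-lactamase readout (405 nm ex, 460/530 nm em). EC50 and efficacy from Hill fits, normalized to 50 nM calcitriol (100%) and DMSO (0%).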

[17] = target: Estrogen receptor (Homo sapiens) (UniProt P03372); assay: qHTS assay for small molecule agonists of estrogen receptor alpha signaling (AID 588514);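 further: 0% = vehicle only and 100% = reference agonist; nearly all actives have a fitted effect of over 70% in size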
Procedure, shortened: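 Read-out: CCF4 fluorescence from a beta-lactamase reporter in ER-alpha-UAS-bla HEK 293 cells after 18 hrs of compound exposure at 37 C. Normalized to 20 nM 17-beta-estradiol (100%) and DMSO (0%).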

[18] = target: Androgen receptor (Homo sapiens) (UniProt P10275); assay: qHTS assay for small molecule agonists of androgen receptor signaling (AID 588515; active means well fitted curve in the direction sought with a large enough effect in the signal ratio, with a control signal flat; the % refers to the signal ratio; further: on the % scale 0 is the no-effect control and ±100 the full control effect); conditions: AR-UAS-bla HEK293, beta-lactamase ratio, agonist 16 h; stronger effect = higher value
Procedure, shortened: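 Stimulation of an AR-responsive β-lactamase reporter in GripTite HEK293 cells was measured after 16 h compound exposure at 37 °C, via CCF4 fluorescence after 2 h RT. EC50 from Hill fits, normalized to R1881 at 30 nM.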

[19] = target: Androgen receptor (Homo sapiens) (UniProt P10275); assay: qHTS assay for small molecule antagonists of androgen receptor signaling (AID 588516; active means well fitted curve in the direction sought with a large enough effect in the signal ratio, with a control signal flat, not every such curve was filed as active; the % refers to the signal ratio; further: on the % scale 0 is the no-effect control and ±100 the full control effect)
Procedure, shortened: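 AR-UAS-bla-GripTite HEK 293 cells (2000/well, 5 h at 37 C) received compound titrations, then R1881 at 10 nM final; after 16 h at 37 C, CCF4 dye 2 h RT, beta-lactamase fluorescence read; IC50 from Hill fits.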

[20] = qHTS for Inhibitors of the vitamin D receptor (VDR): Hit Validation using a Texas Red Assay (AID 602201; active means well fitted curve in the direction sought with a large enough effect; an effect the other way counts as inactive or inconclusive; further: potency means the concentration at half of the fitted maximal effect); conditions: VDR coregulator binding, Texas Red fluorescence polarization; agonist-bound VDR ligand-binding domain
Procedure, shortened: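 Fluorescence polarization (Ex 595/Em 615 nm) of Texas Red (7 nM) with 1.5 uM VDR-LBD and LG19078 (final concentrations). Compounds were incubated for 2 hours at room temperature.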

Sequence of Peroxisome proliferator-activated receptor gamma (Homo sapiens) (P37231 whole entry, looked up): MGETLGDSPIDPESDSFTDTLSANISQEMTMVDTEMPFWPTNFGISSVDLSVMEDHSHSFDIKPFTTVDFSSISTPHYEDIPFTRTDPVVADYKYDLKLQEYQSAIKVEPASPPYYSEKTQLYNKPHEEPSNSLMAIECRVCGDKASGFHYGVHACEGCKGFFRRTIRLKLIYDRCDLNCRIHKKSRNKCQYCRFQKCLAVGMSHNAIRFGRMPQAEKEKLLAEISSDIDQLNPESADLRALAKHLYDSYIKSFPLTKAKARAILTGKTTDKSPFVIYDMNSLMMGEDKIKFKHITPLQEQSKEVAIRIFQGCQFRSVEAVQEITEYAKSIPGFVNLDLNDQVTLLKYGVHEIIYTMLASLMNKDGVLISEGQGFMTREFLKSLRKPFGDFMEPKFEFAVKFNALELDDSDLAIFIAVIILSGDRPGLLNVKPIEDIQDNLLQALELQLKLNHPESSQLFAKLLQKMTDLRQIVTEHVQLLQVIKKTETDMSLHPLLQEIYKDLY
Sequence of Vitamin D3 receptor (Homo sapiens) (P11473 whole entry, looked up): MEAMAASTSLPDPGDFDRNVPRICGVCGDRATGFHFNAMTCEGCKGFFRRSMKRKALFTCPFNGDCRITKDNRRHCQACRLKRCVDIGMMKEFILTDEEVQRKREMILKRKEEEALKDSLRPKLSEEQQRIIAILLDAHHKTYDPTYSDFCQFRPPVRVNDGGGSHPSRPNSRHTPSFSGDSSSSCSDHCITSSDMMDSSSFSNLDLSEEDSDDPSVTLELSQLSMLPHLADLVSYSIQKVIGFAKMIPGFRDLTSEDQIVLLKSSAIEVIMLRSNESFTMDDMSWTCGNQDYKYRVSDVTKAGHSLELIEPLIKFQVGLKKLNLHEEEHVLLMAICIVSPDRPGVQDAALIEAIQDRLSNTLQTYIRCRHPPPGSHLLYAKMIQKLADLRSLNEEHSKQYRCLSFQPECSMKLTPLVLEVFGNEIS
Sequence of Voltage-gated inwardly rectifying potassium channel KCNH2 (Homo sapiens) (Q12809 whole entry, looked up): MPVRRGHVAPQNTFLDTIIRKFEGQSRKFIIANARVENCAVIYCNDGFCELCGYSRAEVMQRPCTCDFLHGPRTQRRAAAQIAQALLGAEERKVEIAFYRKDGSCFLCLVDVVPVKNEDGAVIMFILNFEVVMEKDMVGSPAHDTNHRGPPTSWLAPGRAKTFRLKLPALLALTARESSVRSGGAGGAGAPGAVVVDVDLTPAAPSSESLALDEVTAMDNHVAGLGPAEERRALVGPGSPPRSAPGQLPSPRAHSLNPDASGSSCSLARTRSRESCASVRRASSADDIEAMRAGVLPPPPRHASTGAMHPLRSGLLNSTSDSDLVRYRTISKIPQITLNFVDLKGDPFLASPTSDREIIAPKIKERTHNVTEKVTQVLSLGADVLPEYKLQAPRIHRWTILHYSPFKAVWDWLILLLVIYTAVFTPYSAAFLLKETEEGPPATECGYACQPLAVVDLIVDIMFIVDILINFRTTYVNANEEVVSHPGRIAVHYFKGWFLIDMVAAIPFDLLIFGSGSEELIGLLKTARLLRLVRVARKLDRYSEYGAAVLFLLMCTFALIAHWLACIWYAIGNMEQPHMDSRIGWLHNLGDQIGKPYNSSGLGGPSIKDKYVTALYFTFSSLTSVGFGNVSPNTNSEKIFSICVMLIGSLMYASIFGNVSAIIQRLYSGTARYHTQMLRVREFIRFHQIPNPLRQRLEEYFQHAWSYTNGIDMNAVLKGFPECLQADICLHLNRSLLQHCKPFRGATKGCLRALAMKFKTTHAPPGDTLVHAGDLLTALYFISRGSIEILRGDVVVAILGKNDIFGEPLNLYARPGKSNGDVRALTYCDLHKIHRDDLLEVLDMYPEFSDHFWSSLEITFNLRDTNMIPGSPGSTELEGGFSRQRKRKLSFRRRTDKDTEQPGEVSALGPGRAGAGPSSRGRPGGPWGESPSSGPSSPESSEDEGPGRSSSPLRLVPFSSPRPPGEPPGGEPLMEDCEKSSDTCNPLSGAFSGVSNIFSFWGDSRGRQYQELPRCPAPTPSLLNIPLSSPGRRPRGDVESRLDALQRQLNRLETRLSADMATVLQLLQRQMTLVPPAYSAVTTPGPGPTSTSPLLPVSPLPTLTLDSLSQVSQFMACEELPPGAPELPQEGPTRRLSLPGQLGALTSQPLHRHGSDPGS
Sequence of Glucocorticoid receptor (Homo sapiens) (P04150 whole entry, looked up): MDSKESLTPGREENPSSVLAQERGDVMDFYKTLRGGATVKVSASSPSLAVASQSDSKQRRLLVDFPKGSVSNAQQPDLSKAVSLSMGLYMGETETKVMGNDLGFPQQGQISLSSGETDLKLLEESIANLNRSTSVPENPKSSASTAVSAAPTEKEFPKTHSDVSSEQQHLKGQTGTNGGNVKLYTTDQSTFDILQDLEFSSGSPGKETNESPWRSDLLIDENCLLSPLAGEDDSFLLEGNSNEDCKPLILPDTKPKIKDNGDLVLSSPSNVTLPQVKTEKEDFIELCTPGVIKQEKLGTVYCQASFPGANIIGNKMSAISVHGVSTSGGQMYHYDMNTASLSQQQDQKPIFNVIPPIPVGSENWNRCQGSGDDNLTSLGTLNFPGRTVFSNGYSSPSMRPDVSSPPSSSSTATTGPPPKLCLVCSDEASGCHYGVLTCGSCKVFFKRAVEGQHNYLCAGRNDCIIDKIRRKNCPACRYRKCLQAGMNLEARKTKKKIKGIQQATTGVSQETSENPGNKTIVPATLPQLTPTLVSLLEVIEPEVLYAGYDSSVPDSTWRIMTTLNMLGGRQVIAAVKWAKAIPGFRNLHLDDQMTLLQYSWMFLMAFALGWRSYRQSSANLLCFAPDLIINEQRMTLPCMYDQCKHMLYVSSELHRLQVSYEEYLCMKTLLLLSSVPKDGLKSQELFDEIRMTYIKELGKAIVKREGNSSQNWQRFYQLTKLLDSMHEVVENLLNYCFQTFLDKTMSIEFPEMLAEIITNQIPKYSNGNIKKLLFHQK
Sequence of Retinoic acid receptor RXR-alpha (Homo sapiens) (P19793 whole entry, looked up): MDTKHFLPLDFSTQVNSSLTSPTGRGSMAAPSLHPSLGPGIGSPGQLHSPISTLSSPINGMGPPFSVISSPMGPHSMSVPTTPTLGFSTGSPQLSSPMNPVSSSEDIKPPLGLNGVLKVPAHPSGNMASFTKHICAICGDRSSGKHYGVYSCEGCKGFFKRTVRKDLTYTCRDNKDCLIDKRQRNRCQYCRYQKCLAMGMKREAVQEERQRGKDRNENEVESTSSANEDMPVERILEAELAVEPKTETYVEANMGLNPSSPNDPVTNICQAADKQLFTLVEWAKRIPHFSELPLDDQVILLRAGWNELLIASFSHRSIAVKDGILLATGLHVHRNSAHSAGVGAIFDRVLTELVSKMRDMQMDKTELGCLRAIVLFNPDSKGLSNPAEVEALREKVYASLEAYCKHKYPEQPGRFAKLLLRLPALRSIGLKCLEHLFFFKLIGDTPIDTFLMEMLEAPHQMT
Sequence of Peroxisome proliferator-activated receptor delta (Homo sapiens) (Q03181 whole entry, looked up): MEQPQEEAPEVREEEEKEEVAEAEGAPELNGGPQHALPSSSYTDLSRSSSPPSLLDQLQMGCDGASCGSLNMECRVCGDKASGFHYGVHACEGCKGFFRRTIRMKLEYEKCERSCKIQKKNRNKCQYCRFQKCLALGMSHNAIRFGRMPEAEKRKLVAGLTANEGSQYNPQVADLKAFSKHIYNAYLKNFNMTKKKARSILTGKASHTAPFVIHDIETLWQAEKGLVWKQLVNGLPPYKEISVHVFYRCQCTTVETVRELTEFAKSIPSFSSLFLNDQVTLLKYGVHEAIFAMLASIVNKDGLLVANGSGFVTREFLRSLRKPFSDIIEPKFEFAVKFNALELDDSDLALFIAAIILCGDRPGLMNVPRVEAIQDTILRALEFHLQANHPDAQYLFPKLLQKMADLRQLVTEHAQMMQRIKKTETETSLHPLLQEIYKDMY
Sequence of Luciferin 4-monooxygenase (Photinus pyralis) (P08659 whole entry, looked up): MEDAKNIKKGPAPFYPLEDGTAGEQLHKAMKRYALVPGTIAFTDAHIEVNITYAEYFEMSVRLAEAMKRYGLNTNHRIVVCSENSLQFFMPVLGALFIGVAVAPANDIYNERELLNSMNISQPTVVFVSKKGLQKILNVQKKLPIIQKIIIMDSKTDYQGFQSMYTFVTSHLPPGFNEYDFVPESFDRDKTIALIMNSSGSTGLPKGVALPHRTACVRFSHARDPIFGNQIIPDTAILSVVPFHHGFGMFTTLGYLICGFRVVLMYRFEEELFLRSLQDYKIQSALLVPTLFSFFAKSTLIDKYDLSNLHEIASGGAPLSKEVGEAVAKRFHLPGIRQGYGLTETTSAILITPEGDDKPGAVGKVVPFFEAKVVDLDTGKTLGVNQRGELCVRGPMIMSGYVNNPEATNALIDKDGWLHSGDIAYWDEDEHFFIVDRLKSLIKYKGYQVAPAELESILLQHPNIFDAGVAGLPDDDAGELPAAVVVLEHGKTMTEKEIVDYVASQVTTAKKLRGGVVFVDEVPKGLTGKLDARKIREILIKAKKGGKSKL
Sequence of Estrogen receptor (Homo sapiens) (P03372 whole entry, looked up): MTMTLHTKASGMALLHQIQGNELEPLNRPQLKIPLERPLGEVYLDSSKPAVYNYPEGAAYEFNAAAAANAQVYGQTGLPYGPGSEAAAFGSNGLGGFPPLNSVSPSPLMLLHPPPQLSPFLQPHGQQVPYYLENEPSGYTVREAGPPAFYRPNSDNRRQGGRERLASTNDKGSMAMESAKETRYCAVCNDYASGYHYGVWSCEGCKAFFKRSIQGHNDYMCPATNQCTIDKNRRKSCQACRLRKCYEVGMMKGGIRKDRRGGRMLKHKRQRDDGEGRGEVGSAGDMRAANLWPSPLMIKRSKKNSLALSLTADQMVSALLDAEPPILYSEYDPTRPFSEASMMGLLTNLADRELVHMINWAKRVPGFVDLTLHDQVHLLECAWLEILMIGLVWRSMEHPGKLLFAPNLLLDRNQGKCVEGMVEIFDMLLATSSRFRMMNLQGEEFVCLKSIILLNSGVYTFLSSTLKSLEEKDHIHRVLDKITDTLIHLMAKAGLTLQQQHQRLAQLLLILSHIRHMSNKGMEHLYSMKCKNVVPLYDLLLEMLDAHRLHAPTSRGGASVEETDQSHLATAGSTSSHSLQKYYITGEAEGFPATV

CC(C(=O)O)c1ccc(-c2ccccc2)c(F)c1 (stereo not drawn)
inactive: Potency [1]

CC/C(=C(\c1ccccc1)c1ccc(OCCN(C)C)cc1)c1ccccc1
inactive: activation [2] 5.77% and -2.85% | Potency [3] | Potency [4] | Potency [5]

CC(=O)N[C@@H](CS)C(=O)O
-4.28%: max response [7]
inactive: outcome [6] | Potency [3] | outcome [8] | outcome [9] | outcome [10] | outcome [12] | max response [14] 2.12% | activity change % (negative = inhibition) [15] -10.2% | Potency [1] | Potency [5]
-5.69%: max response [13]
-10.9%: max response [11]

CN(C)CCC(c1ccccc1)c1ccccn1 (stereo not drawn)
inactive: activation [2] 4.14% | outcome [8] | outcome [9] | outcome [10] | outcome [16] | outcome [12] | max response [14] -4.45% | activity change % (negative = inhibition) [15] -6.32% | Potency [5]
-9.83%: max response [11]
-6.63%: max response [13]
37.9%: max response [7]

O=C(O)Cc1cccc2ccccc12
inactive: outcome [6] | outcome [8] | Potency [4] | outcome [10] | outcome [16] | max response [14] 3.25% and 2.98% | activity change % (negative = inhibition) [15] 9.53% and -11.8% | Potency [1] | Potency [5]
-5.32% and -9%: max response [11]
10.6% and 0.107%: max response [7]
4.01% and -7.8%: max response [13]

CC(C)NCC(O)COc1cccc2[nH]ccc12 (stereo not drawn)
inactive: Potency [1] | Potency [5]

O=c1c(O)c(-c2ccc(O)cc2)oc2cc(O)cc(O)c12
inactive: outcome [6] | activation [2] -2.66% and -3.79% | outcome [8] | Potency [4] | outcome [12] | activity change % (negative = inhibition) [15] 0.335% and 4.17%
-17.2% and 39.5%: max response [7]
23%: max response [11]

O=c1cc(-c2ccccc2)oc2cc(O)cc(O)c12
inactive: activation [2] -10.9% | outcome [12]

O=C1NC(=O)C(c2ccccc2)(c2ccccc2)N1
-1.34% and -8.57% and -15.1%: max response [11]
-66.4% and 31.2% and 54.5%: max response [7]
-8.37% and -14.2% and -3.37%: max response [13]
inactive: activation [2] -3.98% and -0.765% and -12.7% | Potency [3] | outcome [8] | outcome [9] | Potency [4] | outcome [12] | max response [14] 15.9% and 2.5% and -5.42% | activity change % (negative = inhibition) [15] -1.15% and 6.61% | Potency [1] | Potency [5]

CC(=O)c1ccc(S(=O)(=O)NC(=O)NC2CCCCC2)cc1
0.432% and 9.79%: max response [11]
3.83% and 9.27%: max response [7]
-6.48% and 24.9%: max response [13]
inactive: outcome [17] | activation [18] -0.897% and 2.97% | outcome [19] | outcome [6] | activation [2] 9.83% and -7.15% | Potency [3] | outcome [8] | outcome [9] | Potency [4] | outcome [10] | outcome [16] | outcome [12] | max response [14] -4.66% and -24.2% | activity change % (negative = inhibition) [15] -3.97% and -18% | Potency [1] | Potency [5]

Clc1ccc(Cn2c(CN3CCCC3)nc3ccccc32)cc1
active: Potency [1] 1.41 µM and 3.98 µM
inactive: Potency [5]

O=C(O)c1cc(-c2ccccc2)nc2ccccc12
inactive: activation [18] -15.7% | outcome [19] | outcome [6] | Potency [3] | outcome [8] | Potency [4] | outcome [16] | outcome [12] | max response [14] -7.59% | activity change % (negative = inhibition) [15] 5.82% | Potency [1]
26.3%: max response [11]
9.45%: max response [13]
active: Potency [5] 18.6 µM
54.7%: max response [7]

COC(=O)[C@@H]1[C@H]2C[C@H]3c4[nH]c5ccccc5c4CCN3C[C@@H]2CC[C@@H]1O
active: Potency [1] 11.2 µM

O=c1c(-c2ccc(O)cc2)coc2cc(O)ccc12
2.28% and 13.9%: max response [13]
40.9% and 70.8%: max response [7]
inactive: outcome [19] | outcome [6] | activation [2] -8.98% and -6.42% | Potency [3] | outcome [8] | outcome [9] | Potency [4] | outcome [12] | max response [14] 8.82% and -46% | activity change % (negative = inhibition) [15] 20.4% | Potency [1]

OC[C@@H](O)[C@H](O)[C@H](O)[C@@H](O)CO
inactive: Potency [1]

O=c1[nH]cnc2c1ncn2[C@H]1CC[C@@H](CO)O1
0.954% and -9.72%: max response [11]
inactive: outcome [17] | activation [2] 10.5% and 6.23% | Potency [3] | outcome [8] | outcome [9] | outcome [12] | max response [14] 9.86% | activity change % (negative = inhibition) [15] 9.23% | Potency [1] | Potency [5]
-5.91%: max response [13]
45.2%: max response [7]

CC(=O)O[C@]1(C(C)=O)CC[C@H]2[C@@H]3C=C(Cl)C4=CC(=O)[C@@H]5C[C@@H]5[C@]4(C)[C@H]3CC[C@@]21C
inactive: outcome [10] | outcome [12] | activity change % (negative = inhibition) [15] 13.7% and 12.8% | Potency [1] | Potency [5]

CCCNC(=O)NS(=O)(=O)c1ccc(Cl)cc1
-1.39% and 4.27%: max response [13]
2.79% and 10.5%: max response [11]
inactive: outcome [17] | activation [2] 0.922% and 6.93% | Potency [3] | outcome [8] | outcome [9] | Potency [4] | outcome [10] | outcome [16] | outcome [12] | max response [14] 15% and -16.7% | activity change % (negative = inhibition) [15] 15.7% and -17.5% | Potency [1] | Potency [5]
8.72%: max response [7]

CC1(C)CCC2=C(O1)c1ccccc1C(=O)C2=O
active: Potency [20] 14.1 µM
